Sampled rows, rich in hits. Any-hit rate of the full collection: about 2.7%.
GLP1R ag: qHTS of GLP-1 Receptor Agonists | Glucagon-like peptide 1 receptor (Homo sapiens), P43220 | Potency, µM (highest dose often 45.6 µM), for inactives: top-dose activation, hits mostly activators | HEK293 GLP-1R CRE-luciferase, luminescence, 4-6 h; cells express a hypersensitive GLP-1R form | actives 0.007% (n = 380,000); note: % of control where 0% means no effect
Target sequence (P43220 whole entry, looked up): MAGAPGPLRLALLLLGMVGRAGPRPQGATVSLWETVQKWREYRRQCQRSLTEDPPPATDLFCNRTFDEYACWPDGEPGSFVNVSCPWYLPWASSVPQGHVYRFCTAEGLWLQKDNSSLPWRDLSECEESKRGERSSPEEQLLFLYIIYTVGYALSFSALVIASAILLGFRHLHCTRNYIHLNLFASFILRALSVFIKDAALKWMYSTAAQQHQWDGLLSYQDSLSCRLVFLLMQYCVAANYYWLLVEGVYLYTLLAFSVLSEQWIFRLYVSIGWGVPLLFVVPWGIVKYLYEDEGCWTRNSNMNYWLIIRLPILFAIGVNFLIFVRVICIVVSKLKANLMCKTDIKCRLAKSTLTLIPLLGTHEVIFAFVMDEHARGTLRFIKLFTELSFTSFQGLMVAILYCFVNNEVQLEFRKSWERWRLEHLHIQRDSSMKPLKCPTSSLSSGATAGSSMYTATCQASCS
rTrxR1 inhibitor: qHTS Assay for Inhibitors of Mammalian Selenoprotein Thioredoxin Reductase 1 (TrxR1): qHTS | actives 1% (n = 390,000) | AID 588453, 2011 | recombinant rTrxR1, NADPH fluorescence consumption, selenite substrate | Thioredoxin reductase 1, cytoplasmic (Rattus norvegicus), O89049 | Potency, µM (top dose mostly 114 µM), for the others: at the top dose activity change, negative = inhibition, usual class: inhibitors; note: % is set by controls: 0 for no effect and ±100 for the full control effect; nearly all actives have a fitted effect of over 65% in size
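Rat TrxR1 (90 nM in the dispensed reagent) was pre-reduced with 400 uM NADPH for 5 min at room temperature, then incubated with compound for 15 min. After 400 uM selenite was added, NADPH fluorescence (Ex 340/Em 450 nm) was followed for 8 min.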
HEK293 tox: qHTS of GLP-1 Receptor Inverse Agonists: Cytotox Screen; HEK293 cAMP-luciferase reporter cells, luminescence, 24 h; Potency, µM (highest dose often 38.3 µM), for the others: at the highest dose activity change, negative = inhibition, usual class: inhibitors; actives 0.13% (n = 410,000); AID 624418, 2012;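 note: loss of luciferase light is scored as toxicity; % is set by controls: 0 for no effect and ±100 for the full control effect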
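Cells in DMEM/10% Nu serum/1% pen-strep, 1536-well format. Pre-incubated 12 h, dosed with 23 nL compound, incubated a further 24 h. Luciferase detection, 12 min at room temp, luminescence.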
GLP1R inv ag: qHTS of GLP-1 Receptor Inverse Agonists (Inhibition Mode); HEK293 GLP-1R CRE-luciferase, luminescence, 24 h; GLP-1R form is constitutively active; Potency, µM (top dose mostly 38.3 µM), inactives show at the highest dose activity change, negative = inhibition, actives largely listed as inhibitors; Glucagon-like peptide 1 receptor (Homo sapiens), P43220; actives 1.6% (n = 410,000); AID 624417, 2012; note: % is set by controls: 0 for no effect and ±100 for the full control effect; nearly all actives have a fitted effect of over 55% in size
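Seeding at 200 cells/uL, 12 h culture, 24 hr compound treatment, then luciferase reagent and a luminescence read; cells are HEK293 stably expressing a constitutively active GLP-1R plus cAMP-responsive luciferase.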
TrxR1 substrate: qHTS Assay for Substrates of Mammalian Selenoprotein Thioredoxin Reductase 1 (TrxR1): qHTS; Thioredoxin reductase 1, cytoplasmic (Rattus norvegicus), O89049; purified TrxR1 substrate turnover, NADPH consumption readout; Potency, µM (top dose mostly 114 µM), without a hit: at the top dose activity change, negative = substrate turnover; actives 0.01% (n = 390,000); AID 588456, 2011; note: % is set by controls: 0 for no effect and ±100 for the full control effect; nearly all actives have a fitted effect of over 50% in size
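Rat TrxR1, dispensed at 90 nM, was prereduced with 400 uM NADPH (final) for 5 min at ~22 deg C, then incubated with compound 15 min before 400 uM selenite. A first-read NADPH fluorescence drop versus no-compound background flagged substrates.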
IDH1 R132H inh: qHTS for Inhibitors of mutant isocitrate dehydrogenase 1 (IDH1): qHTS | AID 602179, 2012 | Potency, µM (doses to about 76.6 µM), for the others: top-dose activity change, negative = inhibition, most hits filed as inhibitors | IDH1-R132H enzyme, NADPH consumption, diaphorase/resazurin fluorescence | actives 0.093% (n = 390,000) | Isocitrate dehydrogenase [NADP] cytoplasmic (Homo sapiens), O75874; note: % is set by controls: 0 for no effect and ±100 for the full control effect; nearly all actives have a fitted effect of over 65% in size
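IDH1-R132H (0.5 ug/mL dispensed) in pH 7.5 Tris buffer was preincubated 30 min with compound, then given a substrate mix of 0.016 mM NADPH and 2 mM alpha-KG for 80 min at room temperature; remaining NADPH was read by diaphorase/resazurin fluorescence.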
* = called active by the depositor; [ ] = another dose, or the depositor's remark. Calls come from the whole dose curve; as a rule, active = well fitted curve in the direction sought with a large enough effect; inconclusive = small, poorly fitted or top-dose-only effect, or another doubt; inactive = no such curve, though single readings can be large; an effect the other way counts as inactive or inconclusive. Potency is the fitted concentration of half-maximal effect.

O=C(CC(c1ccccc1)c1ccccc1O)NCc1ccccc1Cl (stereo unspecified) was read as GLP1R ag -10%, rTrxR1 inhibitor 0%, HEK293 tox -15%, GLP1R inv ag 10µM*, TrxR1 substrate -3% and IDH1 R132H inh 2%.
For O=C(N/N=C/c1ccc[nH]1)c1sc2ccccc2c1Cl the results were GLP1R ag 2%, rTrxR1 inhibitor 10%, HEK293 tox inconclusive, GLP1R inv ag 10µM*, TrxR1 substrate 7% and IDH1 R132H inh 11%.
Cc1ccc(S(=O)(=O)c2nc(-c3ccccc3F)oc2N2CCCCC2)cc1 was read as rTrxR1 inhibitor -10%, HEK293 tox 1%, GLP1R inv ag inconclusive, TrxR1 substrate 11% and IDH1 R132H inh 0%.
For CCc1nc2c(OCc3ccc(Cl)cc3)cccn2c1N(C)C(=O)c1ccco1 the results were GLP1R ag 0%, HEK293 tox -23% and GLP1R inv ag 10µM*.
Screening CCCCC1C(=O)N(c2ccccc2)N(c2ccc(O)cc2)C1=O (stereo unspecified) returned GLP1R ag -6%, rTrxR1 inhibitor 7.9µM*, HEK293 tox inconclusive, GLP1R inv ag inconclusive, TrxR1 substrate 6% and IDH1 R132H inh -7%.
Cc1ccc2onc(CNC(=O)NCc3ccc(Cl)cc3)c2c1 was read as rTrxR1 inhibitor 11%, HEK293 tox -11%, GLP1R inv ag -5%, TrxR1 substrate 3% and IDH1 R132H inh 1%.
Screening C=CCN(CC=C)c1cnn(-c2nc3ccccc3[nH]2)c(=O)c1Cl returned GLP1R ag 0%, rTrxR1 inhibitor 3%, HEK293 tox 4%, GLP1R inv ag -6%, TrxR1 substrate 12% and IDH1 R132H inh 6%.
For O=C1NCCN(Cc2ccc(F)cc2)C1=O the results were rTrxR1 inhibitor 11%[57.1 µM], HEK293 tox 2%, GLP1R inv ag 1%, TrxR1 substrate 2%[57.1 µM] and IDH1 R132H inh -2%.
For NC(=O)C(C(=O)/C=C/c1ccc(Cl)cc1)=C1SCCS1 the results were GLP1R ag -8%, rTrxR1 inhibitor -2%, HEK293 tox -28%, GLP1R inv ag 4µM*, TrxR1 substrate -4% and IDH1 R132H inh 13%.
Screening CC(C)(C)S(=O)(=O)N1C[C@@H]2CC/C=C\C/C=C\2[C@H]1CCO returned GLP1R ag -4%, rTrxR1 inhibitor -20%, HEK293 tox -4%, GLP1R inv ag 5µM*, TrxR1 substrate -1% and IDH1 R132H inh -8%.
`Cc1ccc(S(=O)(=O)Nc2ccc3c4c(cccc24)CC3)c(C)c1` gave GLP1R ag 15%, rTrxR1 inhibitor 1%[57.1 µM], HEK293 tox -27%, GLP1R inv ag inconclusive, TrxR1 substrate -17% and IDH1 R132H inh 14%.
O=S(=O)(c1ccccc1)c1nc(-c2ccccc2)oc1N1CCCCC1 was read as GLP1R ag 14%, rTrxR1 inhibitor 45µM*, HEK293 tox 2%, GLP1R inv ag -6%, TrxR1 substrate 3% and IDH1 R132H inh 1%.
CCCOc1ccccc1Cn1c(=O)sc2ccccc21 was read as rTrxR1 inhibitor 19%, HEK293 tox -3%, GLP1R inv ag inconclusive, TrxR1 substrate 7% and IDH1 R132H inh -4%.

Compound activity from PubChem BioAssay.
